pPAFAH FP inh: pPAFAH enzyme inhibitors, primary screen, biochemical, fluorescence polarization, human; recombinant pPAFAH, FP-rhodamine probe fluorescence polarization; inhibition, % at 3.39 µM; 1.5% of 330,000 active; AID 463082, 2010;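 active = inhibition above the mean inhibition across the screen plus 3 SD, cut at about 25% in these data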;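 note: inhibitors block binding of the rhodamine activity-based probe so polarization drops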
PAFAH2 FP inh: PAFAH2 enzyme inhibitors, primary screen, biochemical, fluorescence polarization, human; inhibition, % at 3.39 µM; recombinant PAFAH2, FP-rhodamine activity probe; Platelet-activating factor acetylhydrolase 2, cytoplasmic (Homo sapiens), Q99487; 0.99% of 340,000 active;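 active = inhibition above the mean over all tested compounds plus 3 SD, cut at about 30% in these data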;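 note: inhibitors block probe labeling of enzyme so polarization drops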
PAFAH1B3 FP inh: PAFAH1B3 enzyme inhibitors, primary screen, biochemical, fluorescence polarization, human; inhibition, % at 3.39 µM; 0.28% of 340,000 active; recombinant PAFAH1B3, FP-rhodamine probe;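 active = inhibition above the screen-wide average of all tested compounds plus 3 SD, cut at about 25% in these data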
PAFAH1B2 inh: PAFAH1B2 enzyme inhibitors, primary screen, biochemical, fluorescence polarization, human | 1.2% of 340,000 active | recombinant PAFAH1B2, FP-rhodamine activity probe | Platelet-activating factor acetylhydrolase IB subunit alpha2 (Homo sapiens), P68402 | inhibition, % at 3.39 µM;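 active = inhibition above the mean of all tested compounds plus 3 SD, cut at about 24% in these data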
DAGLB inhibitor: DAGLB lipase inhibitors, primary screen, biochemical, fluorescence, HTS | HEK293T DAGLB membrane lysate, EnzChek fluorogenic substrate | inhibition, % at 5.17 µM | 0.059% of 340,000 active | AID 504411, 2011; in the data active = inhibition above about 34%
HTRA1 inhibitor: HTRA1 serine protease inhibitors, primary screen, biochemical, fluorescence polarization, HTS. Q92743. recombinant HTRA1, FP-rhodamine activity-based probe. inhibition, % at 5.96 µM. 0.5% of 340,000 active; in the data active = inhibition above about 36%
Target sequence (Q92743 whole entry, looked up): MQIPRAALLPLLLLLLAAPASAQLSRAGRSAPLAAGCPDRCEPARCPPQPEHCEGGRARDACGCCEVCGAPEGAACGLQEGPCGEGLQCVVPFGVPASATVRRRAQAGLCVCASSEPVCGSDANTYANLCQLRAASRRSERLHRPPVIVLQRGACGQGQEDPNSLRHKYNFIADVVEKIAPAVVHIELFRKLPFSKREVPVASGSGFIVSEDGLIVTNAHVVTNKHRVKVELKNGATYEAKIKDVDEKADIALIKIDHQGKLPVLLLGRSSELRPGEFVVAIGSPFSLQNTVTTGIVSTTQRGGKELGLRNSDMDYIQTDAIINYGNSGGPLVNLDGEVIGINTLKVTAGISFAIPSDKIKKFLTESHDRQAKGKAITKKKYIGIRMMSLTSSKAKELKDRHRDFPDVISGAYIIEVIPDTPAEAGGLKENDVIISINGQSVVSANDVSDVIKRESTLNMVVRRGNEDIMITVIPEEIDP
Of the large screens only hits and unclear results are named; the others gave an inactive call. Hits are enriched below; roughly 2.8% of the tested compounds scored in any of these assays.

COc1ccc(CCNC(=O)C(=O)NCC2OCCN2S(=O)(=O)c2ccc(Cl)cc2)cc1OC (stereo not drawn)	none
Cc1ccc(NC(=O)CNc2cccc(S(=O)(=O)N3CCCCC3)c2)cc1F	pPAFAH FP inh 31
S=C(Nc1ccc(Oc2ccccc2)cc1)N1CCOCC1	PAFAH2 FP inh 127.1, PAFAH1B3 FP inh 115.1, PAFAH1B2 inh 93.2
Cc1cc(Br)cc(/C=N/NC(=O)c2ccc3c(c2)OCO3)c1O	none
CC1(CCC(=O)N2CCCC(N3CCN(c4ccc(F)cc4)CC3)C2)CC1 (stereo not drawn)	none
O=C(CSc1ccc(Cl)cc1)N/N=C/c1ccc([N+](=O)[O-])o1	PAFAH1B2 inh 29.1
Fc1ccc(-[n+]2nc(Nc3ccccc3)sc2-c2c3ccccc3cc3ccccc23)cc1	pPAFAH FP inh 26
CCCn1c(C)cc(/C=C(\C#N)C(=O)OCC(=O)N(CC)c2c(N)n(Cc3ccccc3)c(=O)[nH]c2=O)c1C	none (no result: pPAFAH FP inh)
Cc1c(N=Cc2cc3c(cc2[N+](=O)[O-])OCO3)cccc1[N+](=O)[O-]	pPAFAH FP inh 49
CN(C)c1ccc(/C=C/C(=O)c2ccccc2)cc1[N+](=O)[O-]	none
CCOc1ccccc1N1CCN(CC(=O)Nc2ccccc2C(=O)NC2CC2)CC1	none
O=C(COc1ccc(S(=O)(=O)N2CCCC2)cc1)N1CCCC1	pPAFAH FP inh 31
CC(C(=O)O)N1C(=O)C2C3CC(C2C1=O)C1C(c2ccccc2)c2sc(=O)[nH]c2SC31 (stereo not drawn)	PAFAH1B2 inh 55.3
O=C1OC(C(=O)Nc2ccccc2)Cc2ccccc21 (stereo not drawn)	pPAFAH FP inh 25, PAFAH2 FP inh 49
O=C(Cn1cnc2ccc(Cl)cc2c1=O)NC1CCS(=O)(=O)C1 (stereo not drawn)	none (no result: pPAFAH FP inh)
COc1cc(/C=N/NC(=O)C(=O)NCC2CCCO2)ccc1O (stereo not drawn)	none
O=C(Nc1ccc(Cl)cn1)C1CC1	none
Cc1ccc(NC(=O)CSc2sc3c(O)cc(=O)[nH]c3c2C#N)c(F)c1	pPAFAH FP inh 31
CC(C)[C@H](N)c1nnc(SCc2ccc(Cl)cc2)o1	PAFAH1B2 inh 34
Cc1noc(NS(=O)(=O)c2ccc(NC(=O)C34CC5CC(C3)CC(n3cnc(Cl)n3)(C5)C4)cc2)c1C	none
O=C(Nc1ccccc1Oc1ccccc1)c1ccccc1F	pPAFAH FP inh 28.3
O=C(O)c1ccc(N/N=C/c2cc3cc4c(cc3nc2Cl)OCCO4)cc1	pPAFAH FP inh 30
O=C1NCCO1	none
CCN(CC)S(=O)(=O)c1ccc(N2CCOCC2)c(NC(=O)COc2ccccc2)c1	none
Cc1cccc(OCc2nnc(SCC(=O)c3c(N)n(C4CC4)c(=O)[nH]c3=O)o2)c1	none (no result: pPAFAH FP inh)
CNc1ncnc(Sc2nc(N)nc3nc[nH]c23)c1[N+](=O)[O-]	none (no result: pPAFAH FP inh)
COC(=O)C1=C(C)N(CCCC(=O)O)C(=O)NC1c1cc2c(cc1[N+](=O)[O-])OCO2 (stereo not drawn)	pPAFAH FP inh 29.6
CCCCNc1ccc2c3c(cccc13)C(=O)N(CCCC)C2=O	PAFAH2 FP inh 34, PAFAH1B3 FP inh 31 (no result: pPAFAH FP inh)
Cc1ccc(NC(=O)CSCc2ccco2)cc1	none
CCCCC(NC(=O)c1ccc(C#N)cc1)C(=O)NCCC (stereo not drawn)	none
O=C(Nc1nnc(CCc2ccccc2)s1)c1ccc(F)cc1	none
C1=CC(c2cc3ccccc3o2)OC(CCc2ccccc2)C1 (stereo not drawn)	none
O=C(CCCN1C(=O)/C(=C/c2cccs2)SC1=S)Nc1cc([N+](=O)[O-])ccc1O	pPAFAH FP inh 30.1
COc1cc(C(Nc2ccc(S(=O)(=O)N3CCC(C)CC3)cc2)C(=O)NCC2CCCO2)cc(OC)c1OC (stereo not drawn)	PAFAH1B2 inh 25
NC(=O)c1ccc(Oc2ccc(Cl)c3ccccc23)c([N+](=O)[O-])c1	pPAFAH FP inh 34
O=C(Cc1ccc(S(=O)(=O)N2CCOCC2)s1)Nc1nc2c(s1)CCCC2	pPAFAH FP inh 32
Cc1occc1C(=O)O/N=C(\N)c1ccc(Cl)cc1	PAFAH1B2 inh 34
CCC(C)[C@H](NC(=O)[C@@H]1CSC2c3ccccc3C(=O)N21)C(=O)NCc1ccncc1 (stereo partly drawn)	none
CSCC[C@H](NC(=O)C1CCN(S(=O)(=O)c2ccc(C)cc2C)CC1)c1nc2ccccc2[nH]1	none
Cc1ccccc1CN1CCN(CC(=O)NCc2ccccc2)CC1	none
Brc1csc2ncccc12	none
Clc1ccc(OCCSCc2nc3ccccc3[nH]2)cc1	PAFAH1B2 inh 31
COc1ccc(CCN2CC(C(=O)NCCc3ccc(C)cc3)CC2=O)cc1OC (stereo not drawn)	pPAFAH FP inh 29
CN(Cc1ccccc1)C(=O)COC(=O)C12CC3CC(CC(Br)(C3)C1)C2	PAFAH1B2 inh 42.0
Cc1nn(CC(=O)NCC2CCCO2)c(C)c1[N+](=O)[O-] (stereo not drawn)	none
C/C(=N/OC(=O)C1CC12CCC2)c1ccc(Br)cc1 (stereo not drawn)	PAFAH2 FP inh 51, PAFAH1B2 inh 52
FC(F)(F)c1ccccc1CNCc1ccc2c(c1)OCO2	none (no result: pPAFAH FP inh)
O=C1c2cccc3c([N+](=O)[O-])ccc(c23)C(=O)N1c1nccs1	PAFAH1B3 FP inh 32.9
CCOC(=O)C1CCCN(C(=O)c2cc(-c3ccncc3)nc3ccccc23)C1 (stereo not drawn)	none
Nc1ncnc2c1ncn2[C@@H]1O[C@H](CNS(=O)(=O)c2cc3ccccc3s2)[C@@H](O)[C@H]1O	none
COc1cc(C(c2c(C(=O)O)[nH]c3ccccc23)c2c(C(=O)O)[nH]c3ccccc23)ccc1OCc1ccccc1	PAFAH1B2 inh 57
COc1ccc(NS(=O)(=O)c2cccc(C(=O)OCC(=O)N3CCN(c4ccc(OC)cc4)CC3)c2)cc1	pPAFAH FP inh 28
COc1ccc(O)c(/C=N/n2c(-c3ccco3)csc2=Nc2cccnc2)c1	none
Cc1ccnc2nc(C(=O)OCC(=O)N(C)C3CCCCC3)nn12	none (no result: pPAFAH FP inh, PAFAH2 FP inh, PAFAH1B3 FP inh, PAFAH1B2 inh)
O=C(c1ccc(CS(=O)Cc2ccc(Cl)cc2)o1)N1CCN(c2cccc(Cl)c2)CC1 (stereo not drawn)	pPAFAH FP inh 25.7
COc1cc(/C=N/NC(=O)c2ccccc2O)ccc1OC(=O)CC1SC(=O)NC1=O (stereo not drawn)	none
CN(C)S(=O)(=O)c1cccc(C(=O)NCC(C)(C)CNC(=O)c2cccc(S(=O)(=O)N(C)C)c2)c1	none
CC(=O)Nc1ccc(C(=O)OCc2ccc(Cl)cc2)cc1	PAFAH2 FP inh 30.8
C=C1C(=O)[C@@]23[C@H](O)C[C@@H]4C(C)(C)CC[C@H](O)[C@]4(C)[C@@H]2C[C@H](O)[C@@H]1[C@H]3O	PAFAH1B2 inh 81
CC1(C)Cc2c(sc3[nH]c(=S)n(Cc4ccco4)c(=O)c23)CO1	none
O=C(CSc1ccc(Cl)cc1)OCc1nnc(-c2ccccc2)o1	pPAFAH FP inh 25.6, PAFAH1B2 inh 96.3
COc1ccc(N2CCC(CNC(=O)Nc3cccc(OC)c3)C2)cc1 (stereo not drawn)	none

From PubChem
